# Measured values published in the supplement of paper PMC8728848.
# This excerpt belongs to a sample that is enriched for the strongest signals.
# B1: Siglec 6 (Homo sapiens), O43699 (protein)
# chain: MLPLLLPLLWAGALAQERRFQLEGPESLTVQEGLCVLVPCRLPTTLPASYYGYGYWFLEGADVPVATNDPDEEVQEETRGRFHLLWDPRRKNCSLSIRDARRRDNAAYFFRLKSKWMKYGYTSSKLSVRVMALTHRPNISIPGTLESGHPSNLTCSVPWVCEQGTPPIFSWMSAAPTSLGPRTTQSSVLTITPRPQDHSTNLTCQVTFPGAGVTMERTIQLNVSYAPQKVAISIFQGNSAAFKILQNTSSLPVLEGQALRLLCDADGNPPAHLSWFQGFPALNATPISNTGVLELPQVGSAEEGDFTCRAQHPLGSLQISLSLFVHWKPEGRAGGVLGAVWGASITTLVFLCVCFIFRVKTRRKKAAQPVQNTDDVNPVMVSGSRGHQHQFQTGIVSDHPAEAGPISEDEQELHYAVLHFHKVQPQEPKVTDTEYSEIKIHK
# B2: Surfactant Protein D (Human); Neck + Carbohydrate Recognition Domain (NCRD) (Homo sapiens) (protein)
# chain: MLLFLLSALVLLTQPLGYLEAEMKTYSHRTMPSACTLVMCSSVESGLPGRDRDGREGPRGEKGDPGLPGAAGQAGMPGQAGPVGPKGDNGSVGEPGPKGDTGPSGPPGPPGVPGPAGREGALGKQGNIGPQGKPGPKGEAGPKGEVGAPGMQGSAGARGLAGPKGERGVPGERGVPGNTGAAGSAGAMGPQGSPGARGPPGLKGDKGIPGDKGAKGESGLPDVASLRQQVEALQGQVQHLQAAFSQYKKVELFPNGQSVGEKIFKTAQFVKPFTEAQLLCTQAGGQLASPRSAAENAALQQLVVAKNEAAFLSMTDSKTEGKFTYPTGESLVYSNWAPGKPNDDGGSEDCVEIFTNGKWNDRACGEKRLVVCEF
# What was measured:
# Assay in all cases: glycan array binding signal (z-score within array); higher = stronger binding
# [1] = biological target: Fuc(a1-2)Gal(b1-4)[Fuc(a1-3)]GlcNAc; conditions: glycan notation: IUPAC condensed, linker removed
# How it was run: (§1)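 The binding signal is a Z-score computed within each array and averaged over linkers. Arrays of the same protein sequence at different concentrations or buffers were also averaged together. Data originate from 3228 arrays in the Consortium for Functional Glycomics database, kept only where the protein sequence was available.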
# [2] = biological target: Fuc(a1-2)[Gal(a1-4)]Gal(b1-4)GalNAc; conditions: glycan notation: IUPAC condensed, linker removed
# How it was run: as §1
# [3] = biological target: Gal(a1-2)Gal; conditions: glycan notation: IUPAC condensed, linker removed
# How it was run: as §1
# [4] = biological target: Gal(a1-3)Gal(b1-3)GlcNAc; conditions: glycan notation: IUPAC condensed, linker removed
# How it was run: as §1
# [5] = biological target: Gal(a1-4)GlcNAc; conditions: glycan notation: IUPAC condensed, linker removed
# How it was run: as §1
# [6] = biological target: Gal(b1-3)[Neu5Ac(a2-6)]GlcNAc; conditions: glycan notation: IUPAC condensed, linker removed
# How it was run: as §1
# [7] = biological target: Gal(b1-4)GlcNAc(b1-2)Man(a1-3)[Gal(b1-4)GlcNAc(b1-2)Man(a1-6)]Man(b1-4)GlcNAc(b1-4)GlcNAc; conditions: glycan notation: IUPAC condensed, linker removed
# How it was run: as §1
# [8] = biological target: Gal(b1-4)GlcNAc(b1-6)[Gal(b1-3)]GalNAc; conditions: glycan notation: IUPAC condensed, linker removed
# How it was run: as §1
# [9] = biological target: Gal3S(b1-4)GlcNAc6S; conditions: glycan notation: IUPAC condensed, linker removed
# How it was run: as §1
# [10] = biological target: Gal3S6S(b1-4)GlcNAc; conditions: glycan notation: IUPAC condensed, linker removed
# How it was run: as §1
# [11] = biological target: Gal3S6S(b1-4)GlcNAc6S; conditions: glycan notation: IUPAC condensed, linker removed
# How it was run: as §1
# [12] = biological target: Gal4S6S(b1-4)GlcNAc; conditions: glycan notation: IUPAC condensed, linker removed
# How it was run: as §1
# [13] = biological target: Gal6S(b1-4)Glc; conditions: glycan notation: IUPAC condensed, linker removed
# How it was run: as §1
# [14] = biological target: Man(a1-2)Man(a1-3)[Man(a1-6)]Man(a1-6)[Man(a1-2)Man(a1-3)]Man(b1-4)GlcNAc(b1-4)GlcNAc; conditions: glycan notation: IUPAC condensed, linker removed
# How it was run: as §1
# [15] = biological target: Neu5Ac(a2-3)Gal(b1-3)[Fuc(a1-4)]GlcNAc; conditions: glycan notation: IUPAC condensed, linker removed
# How it was run: as §1
# [16] = biological target: Neu5Ac(a2-3)Gal(b1-4)Glc; conditions: glycan notation: IUPAC condensed, linker removed
# How it was run: as §1
# [17] = biological target: Neu5Ac(a2-6)Gal(b1-4)GlcNAc(b1-3)Gal(b1-4)GlcNAc; conditions: glycan notation: IUPAC condensed, linker removed
# How it was run: as §1
# [18] = biological target: Neu5Ac(a2-8)Neu5Ac(a2-3)Gal(b1-4)Glc; conditions: glycan notation: IUPAC condensed, linker removed
# How it was run: as §1
# [19] = biological target: Neu5Ac9Ac(a2-6)Gal(b1-4)GlcNAc; conditions: glycan notation: IUPAC condensed, linker removed
# How it was run: as §1
# [20] = biological target: Neu5Gc(a2-3)Gal(b1-3)GlcNAc; conditions: glycan notation: IUPAC condensed, linker removed
# How it was run: as §1
# [21] = biological target: Fuc(a1-2)[GalNAc(a1-3)]Gal(b1-3)GlcNAc; conditions: glycan notation: IUPAC condensed, linker removed; mutation: E321K
# How it was run: as §1
# [22] = biological target: Fuc(a1-2)[GalNAc(b1-3)]Gal; conditions: glycan notation: IUPAC condensed, linker removed; mutation: E321K
# How it was run: as §1
# [23] = biological target: Gal(a1-3)Gal; conditions: glycan notation: IUPAC condensed, linker removed; mutation: E321K
# How it was run: as §1
# [24] = biological target: Gal(a1-3)Gal(b1-4)GlcNAc; conditions: glycan notation: IUPAC condensed, linker removed; mutation: E321K
# How it was run: as §1
# [25] = biological target: Gal(b1-4)GalNAc(a1-3)[Fuc(a1-2)]Gal(b1-4)GlcNAc; conditions: glycan notation: IUPAC condensed, linker removed; mutation: E321K
# How it was run: as §1
# [26] = biological target: Gal(b1-4)Glc; conditions: glycan notation: IUPAC condensed, linker removed; mutation: E321K
# How it was run: as §1
# [27] = biological target: Gal(b1-4)GlcNAc(b1-3)Gal(b1-3)GlcNAc; conditions: glycan notation: IUPAC condensed, linker removed; mutation: E321K
# How it was run: as §1
# [28] = biological target: Gal(b1-4)GlcNAc(b1-3)GalNAc; conditions: glycan notation: IUPAC condensed, linker removed; mutation: E321K
# How it was run: as §1
# [29] = biological target: Gal6S(b1-4)Glc6S; conditions: glycan notation: IUPAC condensed, linker removed; mutation: E321K
# How it was run: as §1
# [30] = biological target: GlcNAc(b1-3)[GlcNAc(b1-6)]GalNAc; conditions: glycan notation: IUPAC condensed, linker removed; mutation: E321K
# How it was run: as §1
# [31] = biological target: GlcNAc(b1-4)GlcNAc; conditions: glycan notation: IUPAC condensed, linker removed; mutation: E321K
# How it was run: as §1
# [32] = biological target: GlcNAc(b1-4)GlcNAc(b1-4)GlcNAc(b1-4)GlcNAc(b1-4)GlcNAc(b1-4)GlcNAc; conditions: glycan notation: IUPAC condensed, linker removed; mutation: E321K
# How it was run: as §1
# [33] = biological target: Man(a1-2)Man(a1-2)Man(a1-6)[Man(a1-3)]Man; conditions: glycan notation: IUPAC condensed, linker removed; mutation: E321K
# How it was run: as §1
# [34] = biological target: Neu5Ac(a2-3)Gal(b1-3)GalNAc6S; conditions: glycan notation: IUPAC condensed, linker removed; mutation: E321K
# How it was run: as §1
# [35] = biological target: Neu5Ac(a2-3)Gal(b1-4)GlcNAc(b1-3)Gal(b1-3)GlcNAc; conditions: glycan notation: IUPAC condensed, linker removed; mutation: E321K
# How it was run: as §1
# [36] = biological target: Neu5Ac(a2-3)Gal(b1-4)GlcNAc(b1-3)Gal(b1-4)[Fuc(a1-3)]GlcNAc; conditions: glycan notation: IUPAC condensed, linker removed; mutation: E321K
# How it was run: as §1
# [37] = biological target: Neu5Ac(a2-3)Gal6S(b1-4)GlcNAc; conditions: glycan notation: IUPAC condensed, linker removed; mutation: E321K
# How it was run: as §1
# [38] = biological target: Neu5Ac(a2-3)GalNAc(b1-4)GlcNAc; conditions: glycan notation: IUPAC condensed, linker removed; mutation: E321K
# How it was run: as §1
# [39] = biological target: Neu5Ac(a2-6)Gal(b1-4)GlcNAc(b1-2)Man(a1-3)[GlcNAc(b1-2)Man(b1-4)GlcNAc(b1-2)Man(a1-6)]Man(b1-4)GlcNAc(b1-4)GlcNAc; conditions: glycan notation: IUPAC condensed, linker removed; mutation: E321K
# How it was run: as §1
# [40] = biological target: Neu5Ac(a2-8)Neu5Ac(a2-8)Neu5Ac; conditions: glycan notation: IUPAC condensed, linker removed; mutation: E321K
# How it was run: as §1
# [41] = biological target: Neu5Ac(a2-8)Neu5Ac(a2-8)Neu5Ac(a2-3)Gal(b1-4)Glc; conditions: glycan notation: IUPAC condensed, linker removed; mutation: E321K
# How it was run: as §1
# [42] = biological target: Neu5Ac(b2-6)GalNAc; conditions: glycan notation: IUPAC condensed, linker removed; mutation: E321K
# How it was run: as §1
binder,measurement,setting,value
B1,glycan array binding signal (z-score),[1],-0.259
same,glycan array binding signal (z-score),[2],1.21
same,glycan array binding signal (z-score),[3],-0.328
same,glycan array binding signal (z-score),[4],-0.366
same,glycan array binding signal (z-score),[5],-0.074
same,glycan array binding signal (z-score),[6],-0.381
same,glycan array binding signal (z-score),[7],-0.29
same,glycan array binding signal (z-score),[8],-0.521
same,glycan array binding signal (z-score),[9],3.66
same,glycan array binding signal (z-score),[10],5.12
same,glycan array binding signal (z-score),[11],6.44
same,glycan array binding signal (z-score),[12],3
same,glycan array binding signal (z-score),[13],0.086
same,glycan array binding signal (z-score),[14],-0.209
same,glycan array binding signal (z-score),[15],-0.566
same,glycan array binding signal (z-score),[16],-0.332
same,glycan array binding signal (z-score),[17],-0.476
same,glycan array binding signal (z-score),[18],-0.16
same,glycan array binding signal (z-score),[19],-0.211
same,glycan array binding signal (z-score),[20],-0.386
B2,glycan array binding signal (z-score),[1]; mutation: E321K,-0.011
same,glycan array binding signal (z-score),[21],-0.437
same,glycan array binding signal (z-score),[22],-0.418
same,glycan array binding signal (z-score),[23],-0.277
same,glycan array binding signal (z-score),[24],0.494
same,glycan array binding signal (z-score),[25],-0.87
same,glycan array binding signal (z-score),[26],-0.968
same,glycan array binding signal (z-score),[27],-0.871
same,glycan array binding signal (z-score),[28],-0.758
same,glycan array binding signal (z-score),[8]; mutation: E321K,-0.831
same,glycan array binding signal (z-score),[29],2.78
same,glycan array binding signal (z-score),[30],-0.62
same,glycan array binding signal (z-score),[31],2.94
same,glycan array binding signal (z-score),[32],-0.106
same,glycan array binding signal (z-score),[33],0
same,glycan array binding signal (z-score),[34],0.404
same,glycan array binding signal (z-score),[35],-0.578
same,glycan array binding signal (z-score),[36],0.062
same,glycan array binding signal (z-score),[37],0.549
same,glycan array binding signal (z-score),[38],3.92
same,glycan array binding signal (z-score),[39],5.34
same,glycan array binding signal (z-score),[17]; mutation: E321K,-0.587
same,glycan array binding signal (z-score),[40],-0.381
same,glycan array binding signal (z-score),[41],-0.475
same,glycan array binding signal (z-score),[42],3.67
